High-throughput results (PubChem BioAssay)
mHTT-CaM PPI inh: disrupts binding of mutant huntingtin to calmodulin; P42858; AlphaScreen His-mHTT/GST-CaM binding, luminescence; inhibition, % at 15 µM; hit rate 3.6% among 190,000; AID 1671202
Pf apPOL inh: Pf-apPOL DNA polymerase inhibition; AID 1794808; Recombinant Pf-apPOL, molecular beacon fluorescence, 1.5 h; hit rate 0.25% among 210,000; inhibition, % at 10 µM
Numbers stand for hits; – = inactive; · = not tested or not shown; ! = a repeat was not active. Shown are actives, neighbours in structure and some others; about 3.5% of the full set was active somewhere. Cut-off read from the data, not from the text of the source: active = inhibition above about 50%; inactive = the rest.

SMILES | mHTT-CaM PPI inh | Pf apPOL inh
Cc1noc(C)c1CN1CCCC(c2nc(-c3ccccc3)n[nH]2)C1 (centres undefined) | – | –
Cc1c(C)c(C)c(C(=O)Nc2cc(C(N)=O)c(Cl)cc2Cl)c(C)c1C | – | –
c1ccc(C2CCC(NCCc3c[nH]c4ccccc34)CC2)cc1 (centres undefined) | 77 | –
CCc1ccc(N2C=C(C#N)S(=O)(=O)c3cc(F)ccc32)cc1 | – | –
CC(=O)N1CCc2sc(C(=O)N3CCN(c4ccccc4F)CC3)cc2C1 | – | –
Oc1ccccc1-c1cc(-c2ccccc2)no1 | – | –
O=C(Nc1ccc2c(c1)OCCO2)N1CCC2(CC1)Nc1ccccc1-n1cccc12 | 62 | –
CCOc1ccccc1C1C(C#N)=C(C)NC2=C1C(=O)CC(c1ccc(Cl)cc1)C2 (centres undefined) | 52 | –
COc1cc(C(=O)Nc2sc3c(c2C(=O)O)CCC(C)C3)cc(OC)c1OC (centres undefined) | – | –
COc1ccc(NC(=O)c2ccc(OC)c([N+](=O)[O-])c2)cc1OC | – | –
O=c1[nH]c2ccc(Br)cc2c(=O)n1C1CCCCC1 | 52 | –
Cc1cc2c(cc1C)NC(CC(=O)Nc1ccccc1OC(F)F)C(=O)N2 (centres undefined) | 50! | –
COc1cc(NS(=O)(=O)c2ccc3[nH]c4c(c3c2)CCCC4)cc(OC)c1OC | 83 | –
CC(=O)NC1=NN(C(C)=O)C(c2cccnc2)S1 (centres undefined) | – | –
CN1CCCc2cc(C(CNC(=O)Nc3cccs3)N3CCCC3)ccc21 (centres undefined) | 55 | –
CNC(=O)c1cc(C)nc2ccc(C)cc12 | – | 84
O=C(CC(=O)c1ccccc1O)c1ccc(F)cc1 | – | –
CC1(C)CC(=NNc2cc(C(F)(F)F)cc(C(F)(F)F)c2)c2cc(C(C)(C)C)c(O)c(O)c2O1 | · | –
CCc1ccc(C2C(C#N)=C(N)N(c3ccc([N+](=O)[O-])cc3)C3=C2C(=O)CC(C)(C)C3)s1 (centres undefined) | – | –
O=C(NCCC1CCN(S(=O)(=O)c2ccc(F)cc2)CC1)Nc1ccccc1 | – | –
COc1ccc2[nH]c3c(c2c1)CC(C)NC3=O (centres undefined) | – | –
O=c1cc(CN2CCCCCC2)nc(-c2ccccc2)[nH]1 | – | –
O=C1CCCC2=C1C(c1ccco1)C1=C(N2)c2ccccc2C1=O (centres undefined) | – | –
Cc1c(Cl)c([N+](=O)[O-])nn1CCCC(=O)N1CCN(c2ccccc2)CC1 | – | –
Cc1nc(C)c(-c2csc(NCc3ccco3)n2)s1 | – | –
SMILES | mHTT-CaM PPI inh | Pf apPOL inh
COc1ccc(OCC(=O)Nc2cccc(-c3nc4ncccc4o3)c2C)cc1 | – | –
CSc1nc(N=CN(C)C)n(-c2cc(C(F)(F)F)cc(C(F)(F)F)c2)n1 | · | –
Cc1cccc(NC(=O)COc2ccc(Cl)c(C)c2)n1 | – | –
COc1c(O)ccc(C2Oc3ccccc3C3CC(c4cccs4)=NN32)c1[N+](=O)[O-] (centres undefined) | 55.0 | –
O=C1NC(=O)/C(=C/c2ccc(Cl)cc2Cl)S1 | – | –
O=C(NCCCN1CCOCC1)c1cc2n(n1)CCCN(Cc1ccccc1)C2=O | – | –
Cc1cccc(CNC(=O)c2nn(C)c3c2CN(C(=O)C2CCCCC2)CC3)c1 | – | –
CCOC(=O)C(C#N)=CNCCc1c[nH]c2ccccc12 | · | –
NC(Cc1c[nH]c2ccc(O)cc12)C(=O)O (centres undefined) | · | –
NCc1cccc(Oc2ccccc2)c1 | – | –
CC1CCN(S(=O)(=O)N2CCCC(C(=O)NCc3ccco3)C2)CC1 (centres undefined) | – | –
COc1ccc(CC(=O)N2CCc3ccccc3C2)cc1 | – | –
Oc1c(C(Nc2ccccn2)c2ccccc2F)ccc2cccnc12 (centres undefined) | 100 | –
C(=Cc1ccccc1)CN1CCN(c2c3c(nc4ncnn24)CCCC3)CC1 | 73 | –
